Screening results: PubChem BioAssay, several laboratories
The list is not random: actives were taken first. Their share in the collection is about 4.7%.
TIM10 inh: growth inhibitors of TIM10 yeast strain. AID 463195. inhibition, % at 10 µM. S. cerevisiae TIM10 strain growth, BacTiter-Glo luminescence, 24 h. 330,000 compounds, 1.4% hits;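 active = inhibition of 40% or more at the single tested concentration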;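 note: wild-type TIM10 isogenic control strain grown at permissive 25 °C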
tim10-1 inh: tim10-1 yeast growth inhibition; inhibition, % at 20 µM; S. cerevisiae tim10-1 ts strain growth, BacTiter-Glo, 24 h; AID 463190; 330,000 compounds, 2.2% hits;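 active = inhibition of at least 40%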;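 note: mutant grown at 25 °C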
SKKanGAS inh: inhibitors of SKKanGAS S. pyogenes growth in kanamycin (SK-promoter or general growth effect); BacTiter-Glo, 6 h; inhibition, % at 7.5 µM; AID 1662; 300,000 compounds, 1.3% hits;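 active = mean replicate score, as percent of positive control median, at least 50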;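 note: strain carries kanamycin resistance gene driven by streptokinase promoter and grows in 40 µg/ml kanamycin; loss of luminescence reflects streptokinase promoter inhibition or plain growth inhibition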
EBI2 block: blocks human EBI2 receptor beta-arrestin signaling; EBI2 beta-arrestin recruitment, luminescence, 7a,25-OHC stimulated; 360,000 compounds, 0.81% hits; inhibition, % at 5 µM; in the data active = inhibition above about 38%;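 note: enzyme fragment complementation signal reports receptor beta-arrestin coupling in cells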
Target sequence (P32249 whole entry, looked up, the tested form may be a part): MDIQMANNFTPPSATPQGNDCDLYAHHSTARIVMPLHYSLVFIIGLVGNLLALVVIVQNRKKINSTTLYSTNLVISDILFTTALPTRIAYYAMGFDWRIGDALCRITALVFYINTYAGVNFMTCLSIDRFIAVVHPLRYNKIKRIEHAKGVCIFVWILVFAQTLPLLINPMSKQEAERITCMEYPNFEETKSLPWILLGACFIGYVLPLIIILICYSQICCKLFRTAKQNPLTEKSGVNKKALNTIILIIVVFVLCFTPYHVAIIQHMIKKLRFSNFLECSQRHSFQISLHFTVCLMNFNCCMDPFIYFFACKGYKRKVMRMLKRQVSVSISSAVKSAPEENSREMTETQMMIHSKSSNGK
tim23-1 inh: inhibits growth of tim23-1 mutant yeast | S. cerevisiae tim23-1 growth, BacTiter-Glo luminescence, 24 h | inhibition, % at 20 µM | 330,000 compounds, 1.3% hits | AID 463212;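 active = growth inhibition of the mutant yeast at or above 50%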;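 note: temperature-sensitive mutant grown at 25 °C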
PfHsp90 yeast 2: inhibits growth of yeast expressing Plasmodium falciparum Hsp90; S. cerevisiae expressing PfHsp90, BacTiter-Glo ATP, 48 h; yeast lacking PDR1 and PDR3 efflux regulators; inhibition, % at 9.4 µM; 310,000 compounds, 0.32% hits; AID 504621;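 active = every replicate shows inhibition above about 80%, whatever the replicate mean, limit read from the data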
TIM10 conf: TIM10 yeast growth inhibition, confirmed. inhibition, % at 10 µM. AID 463215. shares compounds with TIM10 inh. S. cerevisiae tim10 strain growth, BacTiter-Glo luminescence, 24 h. 4,600 compounds, 63% hits;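 active = inhibition of yeast growth at or above a set limit in either of two replicates at 10 µM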; note: this counterscreen used the strain with wild-type TIM10
Numbers stand for hits; . = inactive; ? = inconclusive; / = not tested or not shown.

SMILES	TIM10 inh	tim10-1 inh	SKKanGAS inh	EBI2 block	tim23-1 inh	PfHsp90 yeast 2	TIM10 conf
O=C(CCNc1cccc(F)c1)c1cccc([N+](=O)[O-])c1	.	.	.	.	.	.	/
O=C(NNC(=O)c1ccc(F)cc1)c1ccncc1	.	.	.	.	.	.	/
CCOC(=O)Nc1cccc(OCC(=O)Nc2ccccc2OC)c1	41.7	.	.	.	.	.	.
Fc1ccc(-c2nnc(Cc3ccc(Cl)cc3)o2)cc1	.	.	.	.	.	.	/
CCOC(=O)/C=C/C(=O)OCC(=O)NCc1ccccc1	42	.	/	.	.	.	.
O=C(CN1C(=O)C2CC=CCC2C1=O)Nc1nnc(SCc2c(Cl)cccc2Cl)s1 (configuration not stated)	.	.	.	.	.	.	/
COc1ccc(NC(=S)NCCC(c2ccccc2)c2ccccc2)c(OC)c1	45	.	.	.	.	.	31
COc1ccc(NC(=O)CSCC(=O)N(C)CC(=O)Nc2cccc3ccccc23)cc1	.	.	.	.	.	/	/
COc1ccc(C(=O)/C=C/c2ccccc2F)c(OC(=O)c2ccc([N+](=O)[O-])cc2)c1	44	.	.	.	.	.	41
CCc1nc2ccc(C(=O)NCCc3c[nH]c4ccccc34)cn2c1N(C)Cc1ccc(N(C)C)cc1	/	/	/	.	/	/	/
Cc1ccc(NC(=O)COc2ncnc3cc([N+](=O)[O-])ccc23)cc1S(=O)(=O)N1CCOCC1	.	.	.	.	.	.	/
CC(=O)NC(c1ccc(F)c(F)c1)c1nc(-c2cc3ccccc3o2)cs1 (configuration not stated)	/	/	/	.	/	/	/
CC1(C)c2[nH]c3ccccc3c2C[C@@H]2C(=O)N(Cc3ccccc3F)C(=O)N21	41	.	.	.	.	.	.
COC(=O)N/N=C/c1cc(N=Nc2ccccc2)ccc1O	.	.	.	.	.	.	/
Cc1ccccc1S(=O)(=O)NC(=O)C1(C)CCN1C(=O)Cc1ccc(C(C)(C)C)cc1 (configuration not stated)	/	/	/	.	/	/	/
COc1ccc(NC(=S)N/N=C2\CC(C)(C)Oc3ccc(O)cc32)cc1	41	.	.	.	.	.	.
CC1CC(C)CN(S(=O)(=O)c2ccc3c(c2)CC(C)N3C(=O)C2CC2)C1 (configuration not stated)	.	.	.	.	.	.	/
CCc1cc2c(SCc3ccc(C(=O)OC)o3)ncnc2s1	.	.	.	.	.	.	/
CC(C)(C)c1ccc(OCC(O)CN2CCOCC2)cc1 (configuration not stated)	48.3	.	.	.	.	.	.
COc1ccc(/C(C)=N/NC(=S)NCCc2ccccc2)c(O)c1	43	.	?	.	.	.	37
CCOc1ccc(-n2cnc3scc(-c4ccc(OC)c(OC)c4)c3c2=O)cc1	41	.	.	.	.	/	.
COC(=O)C1=C(C)N(c2ccccc2)C(=S)NC1c1ccccc1C(F)(F)F (configuration not stated)	50	.	.	.	.	.	.
CCc1ccc2c(CN3CCc4ccccc43)cc(=O)oc2c1	.	.	.	.	.	.	/
Cc1c(Cl)cccc1NC(=S)NCCC(C)C	49	.	.	.	.	.	34
COc1ccc(NC(=O)Cn2c(=O)n(-c3ccc(CC(=O)NCc4ccco4)cc3)c(=O)c3ccccc32)cc1	.	.	.	.	.	.	/
SMILES	TIM10 inh	tim10-1 inh	SKKanGAS inh	EBI2 block	tim23-1 inh	PfHsp90 yeast 2	TIM10 conf
Oc1cc(OCc2ccccc2)ccc1-c1[nH]ncc1-c1ccccc1	49.9	.	73.1	.	.	105.0	45.9
O=C1CCNc2cc3ccccc3cc21	42	.	.	.	.	.	.
O=C(Nc1cccc(Cl)c1)c1cnn2cccnc12	52	.	.	.	.	.	35
O=C(CCc1ccccc1F)N1CCN(c2ccc(C(F)(F)F)cn2)CC1	.	.	.	.	.	.	/
Cc1ccc(/C=C/C(=O)N2CCN(Cc3ccccc3)CC2)o1	.	.	.	.	.	.	/
COc1cc(/C=C/C(=O)O)cc(S(=O)(=O)Nc2ccc(S(=O)(=O)N3CCCCC3)cc2)c1OC	.	.	/	.	.	.	/
N#Cc1nc(-c2ccccc2F)oc1NCc1ccccc1	.	.	.	.	.	.	/
